DT40 TDP1 no CPT – qHTS for Inhibitors of human tyrosyl-DNA phosphodiesterase 1 (TDP1): qHTS in cells in absence of CPT; DT40 Tdp1-/- hTDP1 cells, no CPT, ATP luminescence, 48 h; Potency, µM (doses to about 46.2 µM), hits mostly inhibitors; 420,000 tested, 15% active; AID 686978, 2013; further: nearly all actives have a fitted effect of over 55% in size
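Growth kinetics read by CellTiter-Glo luminescence after ≥48 hr at 37 °C. Cells: DT40 Tdp1-/- stably carrying human TDP1, 400 per well, compound exposure in the absence of CPT (DMSO vehicle).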
IL-1B inflam inh – inhibitors of inflammasome signaling (IL-1 beta secretion); THP-1 LPS/ATP IL-1B secretion, AlphaLISA, 16 h; stronger effect = lower value; activity change, % at 57.5 µM; 360,000 tested, 4.7% active; in the data active means activity change below about -50%; inconclusive means mostly about -30% to -49%
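Secreted IL-1B measured by AlphaLISA bead assay after 16 h compound exposure of THP-1 cells; compounds (final up to 57.5 uM) added 1 h before LPS (250 ng/mL) and ATP (1.25 mM) stimulation; lower signal means less secretion.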
ClpP mod – qHTS Assay for Activators of ClpP. purified B. subtilis ClpP, FRET peptide cleavage, 20 min. Potency, µM (titrated, usually from 57.5 µM). 340,000 tested, 1.9% active. AID 651965, 2013. ATP-dependent Clp protease proteolytic subunit (Bacillus subtilis (strain 168)), P80244; active means well fitted falling curve with a large enough effect; inconclusive means small, poorly fitted or top-dose-only effect; inactive means no such curve, though single readings can be large or run the other way; further: the source files actives as falling curves though it sought activators and does not explain the sign; nearly all actives have a fitted effect of over 65% in size
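Buffer: 100 mM Tris/HCl pH8, 100 mM KCl, 0.05% low protease BSA, 2.5% glycerol, 0.01% Tween-20. ClpP 10 microg/mL final; 20 min RT; delta FRET normalized to ADEP and DMSO controls.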
DT40 TDP1 CPT – growth inhibition of DT40 Tdp1-/-;hTDP1 cells with camptothecin (screen for TDP1 inhibitors); chicken DT40 Tdp1-/-;hTDP1 cells + 20 nM CPT, ATP luminescence, 48 h; Potency, µM (top dose mostly 46.2 µM), most hits filed as inhibitors; 420,000 tested, 12% active; AID 686979; further: nearly all actives have a fitted effect of over 55% in size
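Chicken DT40 Tdp1-/- cells complemented with human TDP1, 400 cells/well, exposed to compounds plus 20 nM camptothecin for at least 48 h at 37 C; viability read as ATP content by CellTiter-Glo luminescence.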
D3 antag – D3 dopamine receptor (human) antagonism; P35462; max response, negative = inhibition, %; D3R cells, DiscoveRx beta-arrestin luminescence, antagonist mode; stronger effect = lower value; 360,000 tested, 2.5% active; in the data active means max response below about -50%; inconclusive means no clear call, values can overlap the other calls
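Cells expressing the human receptor were seeded at 1500 cells/well, incubated overnight at 37 degrees C in 5% CO2, then exposed to library compounds with dopamine controls for 90 minutes at 37 degrees C before luminescent detection.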
D3 ag – agonists of human D3 dopamine receptor. P35462. D3R DiscoveRx beta-arrestin cells, luminescence, 90 min. AID 652048. max activation, %. 410,000 tested, 0.58% active; in the data active means max activation above about 30%
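Agonist-mode cell screen: cells plated at 1500/well and incubated overnight at 37 °C, then exposed to library compounds for 90 min at 37 °C. Detection reagent was added for 30–60 min at room temperature, and luminescence was read.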
Each line names hits and unclear results; the compound was inactive in the other large screens; ! = not confirmed by another sample. Most compounds without a hit are left out; they make up all but 21% or so of the library. Unless noted, the call rests on the fitted dose curve; in most records, active means well fitted inhibition curve with a large enough effect; inconclusive means small, poorly fitted or top-dose-only effect; inactive means flat fitted curve, though single readings scatter.

Cc1ccc(S(=O)(=O)N(C(=O)c2ccncc2)c2ccc(OC(=O)c3ccncc3)c3ccccc23)cc1	DT40 TDP1 no CPT 5.17µM, IL-1B inflam inh -78.8, DT40 TDP1 CPT 2.59µM, D3 antag inconclusive
Cc1cc(NC(=O)CCC(=O)N(c2ccccc2)C2(C(=O)NC3CCCCC3)CCCC2)no1	IL-1B inflam inh -61
CC(OC(=O)c1ccccc1NCCO)C(=O)NCC(=O)Nc1ccc(F)c(F)c1F (stereo not given)	ClpP mod 16µM
COc1ccc([C@H]2C[C@H](n3cc(C4CC4)nn3)[C@@H](O)CN2C(=O)C2CCCCC2)cc1	none
Cc1cc(C)cc(NC(=O)Cn2nnc(C(=O)NCc3ccc(F)cc3)c2N)c1	DT40 TDP1 no CPT inconclusive, DT40 TDP1 CPT 21µM
O=C(NNC(=O)C1CCN(Cc2cccc(F)c2)CC1)c1cccs1	none
O=c1[nH]c(Nc2nc3ccccc3o2)nc2c1CCCC2	DT40 TDP1 no CPT 4.1µM, IL-1B inflam inh -101, DT40 TDP1 CPT 2.9µM
CC(C)C(=O)Nc1ccc2nc(SCC(=O)N3CCOCC3)sc2c1	DT40 TDP1 no CPT inconclusive (no result: IL-1B inflam inh, D3 antag)
COc1cccc(NC(=O)c2sc3nc(C)c(C(=O)Nc4ccc(C)cc4C)c(-c4ccc(Br)cc4)c3c2N)c1	DT40 TDP1 CPT inconclusive (no result: IL-1B inflam inh, D3 antag)
COc1cc(C(=O)N/N=C(\c2ccccc2)c2ccccn2)cc(OC)c1OC	DT40 TDP1 no CPT 2.6µM, DT40 TDP1 CPT 2.6µM, D3 antag inconclusive
O=C(NC1CCCC1)C(c1ccco1)N1CCN(c2c(Cl)cncc2Cl)CC1 (stereo not given)	DT40 TDP1 no CPT inconclusive, DT40 TDP1 CPT inconclusive
Cc1ccc(-n2nc3cc(C)c(N)cc3n2)cc1	none
O=C(N/N=C/c1ccc(O)cc1)c1csc2ccccc12	DT40 TDP1 no CPT 0.26µM, DT40 TDP1 CPT inconclusive
CN(C)c1ccc(CNC(=O)C2Cc3c(-c4ccccc4Oc4ccccc4)ccnc3O2)cc1 (stereo not given)	DT40 TDP1 no CPT inconclusive, ClpP mod inconclusive, DT40 TDP1 CPT inconclusive
CCOC(=O)c1c(C)[nH]c(C)c1C(=O)Cn1nnc(-c2ccccc2C)n1	DT40 TDP1 no CPT inconclusive, DT40 TDP1 CPT 15µM
CC1CN(C(=O)COC(=O)/C=C/c2cccc([N+](=O)[O-])c2)CC(C)O1 (stereo not given)	ClpP mod inconclusive
O=C(COC(=O)c1cc(=O)[nH]c2ccccc12)Nc1ccc(Cl)cn1	none
Cn1c(CCN2CCN(c3ccccn3)CC2)nc2cc(NS(=O)(=O)c3ccccc3)ccc21	DT40 TDP1 no CPT 13µM, DT40 TDP1 CPT inconclusive
COC(=O)[C@H](CCSC)NC(=O)Nc1ccc(S(N)(=O)=O)cc1	IL-1B inflam inh inconclusive
C/C(=N\NC(=O)c1ccc(C)cc1C)c1ccc2c(c1)Nc1ccccc1S2	DT40 TDP1 no CPT 16µM, DT40 TDP1 CPT inconclusive
CCOC(=O)c1ccc(NC(=O)c2c(NCc3cc(OC)c(OC)cc3OC)sc3c2CCCC3)cc1	DT40 TDP1 no CPT inconclusive, DT40 TDP1 CPT 23µM (no result: IL-1B inflam inh, D3 antag)
C/C(CC(=O)Nc1ccc(N(C)C)cc1)=N\NC(=O)c1cnccn1	DT40 TDP1 no CPT inconclusive
CN(C)S(=O)(=O)c1cccc(C(=O)Nc2ccccc2)c1	none (no result: ClpP mod)
O=C1OCC2=C1C(c1ccc(F)cc1)c1cc3c(cc1N2)OCCO3 (stereo not given)	DT40 TDP1 no CPT 0.18µM, DT40 TDP1 CPT 0.18µM (no result: ClpP mod)
COc1cc(-c2nn3c(-c4cc(-c5ccccc5)n[nH]4)nnc3s2)cc(OC)c1OC	DT40 TDP1 no CPT 8.9µM, ClpP mod inconclusive, DT40 TDP1 CPT 16µM (no result: IL-1B inflam inh, D3 antag, D3 ag)
Cc1ccccc1-n1c(SC(C)C(=O)NCC2CCCO2)nnc1-c1ccncc1 (stereo not given)	none (no result: ClpP mod)
Cc1ncc(CCl)c2c1OC(C)(C)OC2	DT40 TDP1 no CPT 23µM, ClpP mod inconclusive, DT40 TDP1 CPT inconclusive
CCOc1cc(C2NC(=O)CCC2[N+](=O)[O-])cc(Br)c1OCC (stereo not given)	none
COc1ccc([N+](=O)[O-])cc1CN1CCN(c2ncc(Cc3ccccc3)cn2)CC1	DT40 TDP1 no CPT 18µM, DT40 TDP1 CPT 21µM
Cc1ccc(SCC(=O)Nc2ccc(S(=O)(=O)Nc3ncccn3)cc2)cc1	none
COc1ccc(NC(=O)C2CCCN(c3ncnc4onc(-c5ccc(F)cc5)c34)C2)cc1 (stereo not given)	DT40 TDP1 no CPT inconclusive, DT40 TDP1 CPT inconclusive
O=C1NC(=S)S/C1=C\c1cccc([N+](=O)[O-])c1	DT40 TDP1 no CPT 13µM, DT40 TDP1 CPT inconclusive (no result: ClpP mod)
COc1cc(OC)cc(-c2nc3ccccc3c(=O)n2OC(=O)c2ccc(C)c(C)c2)c1	DT40 TDP1 no CPT inconclusive, IL-1B inflam inh inconclusive, DT40 TDP1 CPT inconclusive, D3 ag 30.0 (no result: ClpP mod)
O=C(Nc1ccccc1-c1nc2ccccc2s1)c1ccc(F)cc1	none (no result: IL-1B inflam inh, D3 antag)
CC1(Br)C(Sc2ccccc2[N+](=O)[O-])=Nc2ccccc21 (stereo not given)	DT40 TDP1 no CPT 23.1µM, DT40 TDP1 CPT 20.6µM, D3 antag -50.7
COc1ccc(OCC(=O)N2CCN(c3nnc(-c4ccc(C)cc4)c4ccccc34)CC2)cc1	DT40 TDP1 no CPT 16µM, IL-1B inflam inh -84, DT40 TDP1 CPT 16µM
CC(=O)c1ccc(NC(=O)c2sc3nc(N4CCOCC4)c4c(c3c2N)CCCC4)cc1	DT40 TDP1 no CPT 21µM, ClpP mod inconclusive, DT40 TDP1 CPT inconclusive
COc1ccc(OCCSc2nc3ccccc3c(=O)[nH]2)cc1	DT40 TDP1 no CPT inconclusive, DT40 TDP1 CPT inconclusive
CC(C)CN(C(=O)c1ccc(N2CCCC2=O)cc1)c1c(N)n(Cc2ccccc2)c(=O)[nH]c1=O	none
CCOC(=O)c1c(-c2ccc(Cl)cc2)csc1NC(=O)CNCc1ccco1	DT40 TDP1 no CPT inconclusive, DT40 TDP1 CPT inconclusive

Source: PubChem BioAssay
